Assay [1] is described as follows: Cytotoxicity counterscreen for inhibitors of SARS-CoV-2 cell entry (AID 1645845). Further: nearly all actives have a fitted effect of over 50% in size. Further: potency means the concentration at half of the fitted maximal effect. On activity change, negative = cytotoxicity: on the % scale 0 is the no-effect control and ±100 the full control effect. The settings on record: outcome: dose series up to 57.1 µM unless noted. In outline:
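Counterscreen run in the same HEK293-ACE2 line as the pseudotyped-particle entry assay, without particles. Viability after 48 h at 37 C was read as ATP luminescence, scaled between cell-containing and cell-free wells.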

Assay [2] can be described thus: Primary qHTS to identify inhibitors of SARS-CoV-2 cell entry (AID 1645846). Further: nearly all actives have a fitted effect of over 45% in size. Further: potency means the concentration at half of the fitted maximal effect. The following applies: SARS-CoV-2 pseudovirus cell entry assay, luminescence; activity change, negative = inhibition: at 57.1 µM (top of the series) unless noted. In outline:
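Entry measured by luciferase signal 48 h after adding SARS-CoV-2-S pseudotyped MLV particles to HEK293-ACE2 cells preincubated 1 h with compounds. Normalisation: bald particles and spike particles.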

For assay [3], the target named is Glutathione peroxidase 1 (Homo sapiens) (UniProt P07203). Briefly: Primary qHTS Assay for Inhibitors of Recombinant Selenoprotein Glutathione Peroxidase 1 (GPX1) (AID 1845191; active means well fitted inhibition curve with a large enough effect; further: nearly all actives have a fitted effect of over 65% in size). In outline: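 GR-coupled readout: NADPH consumption tracked by fluorescence, ex 340/em 450 nm, at t=0 and after 15 min at RT. Final mix 10 nM GPX1, 1 mM GSH, 0.5 mM CHP, 0.5 mM NADPH, 100 nM GR, 0.01% BSA, following 30 min enzyme–compound preincubation.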
On the technique in general: qHTS replaces the single test concentration by a dilution series.

Assay [4] has as its target Phospholipid hydroperoxide glutathione peroxidase GPX4 (Homo sapiens) (UniProt P36969). Briefly: Primary qHTS Assay for Inhibitors of Recombinant Selenoprotein Glutathione Peroxidase 4 (GPX4) (AID 1845192; active means well fitted inhibition curve with a large enough effect; further: on the % scale 0 is the no-effect control and ±100 the full control effect; nearly all actives have a fitted effect of over 65% in size). In a few lines:
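Steps: GPX4 plus compound, 30 min RT; add GR/GSH/NADPH master mix; start with cumene hydroperoxide; read 340/450 nm fluorescence at 0 and 15 min. Finals were 200 nM GPX4, 1 mM GSH, 0.5 mM CHP, 0.5 mM NADPH, 100 nM GR.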

The nature of assay [5]: qHTS drug screen for cell cycle checkpoint inhibitors in PARPi-resistant BRCA-mutant ovarian cancer cell lines. (AID 1963452). The settings on record: PEO1/OlaR viability, CellTiter-Glo luminescence, 96 h, stronger effect = lower value. In outline:
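PEO1, PEO4 and PEO1/OlaR ovarian cancer cells, 600 per well, exposed 96 h at 37C to a dilution series. Viability read by CellTiter-Glo luminescence, normalized to DMSO and empty wells; activity summarized as Z-AUC.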

The structures appear in SMILES notation. Results filed as inconclusive are left out. Activity calls are given as the source filed them. Unless noted, the call rests on the fitted dose curve.

Chain of Glutathione peroxidase 1 (Homo sapiens) (P07203 whole entry, looked up): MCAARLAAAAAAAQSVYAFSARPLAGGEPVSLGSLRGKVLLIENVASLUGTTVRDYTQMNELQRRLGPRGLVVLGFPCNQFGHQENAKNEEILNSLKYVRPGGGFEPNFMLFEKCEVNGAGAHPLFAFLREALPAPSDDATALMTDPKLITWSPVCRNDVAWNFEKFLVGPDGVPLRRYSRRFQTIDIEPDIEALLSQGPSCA
Chain of Phospholipid hydroperoxide glutathione peroxidase GPX4 (Homo sapiens) (P36969 whole entry, looked up): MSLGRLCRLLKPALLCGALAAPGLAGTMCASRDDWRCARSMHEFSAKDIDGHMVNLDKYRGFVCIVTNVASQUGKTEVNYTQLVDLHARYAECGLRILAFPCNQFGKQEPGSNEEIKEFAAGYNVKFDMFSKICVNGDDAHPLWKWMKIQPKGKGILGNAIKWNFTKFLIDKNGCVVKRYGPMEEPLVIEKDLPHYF

For `O=C(O)C1=CO[C@@H](O[C@@H]2O[C@H](CO)[C@@H](O)[C@H](O)[C@H]2O)[C@@H]2C(CO)=CC[C@H]12`, the Potency result in assay [1] and in assay [2] was “inactive” in each case.

Turning to `CN(C)CCNC(=O)COc1c2cccc1Cc1cccc(c1OCC(=O)NCCN(C)C)Cc1cccc(c1OCC(=O)NCCN(C)C)Cc1cccc(c1OCC(=O)NCCN(C)C)C2`, the activity change, negative = cytotoxicity in assay [1] was -11.8% [at 11.3 µM] (inactive). The outcome in assay [2] is “inactive [at 11.3 µM]”.

Regarding `O=C(CCNC(=O)c1ccc(OC(F)(F)F)cc1)N[C@@H]1CCCc2ccccc21`, the Potency result in assay [1] is “inactive”. The activity change, negative = inhibition in assay [2] was 4.82%.

On to `Cc1cc(Nc2cc(N)ncn2)c(=O)n2c1C(=O)NC21CCCCC1`, for which the Potency entry in assay [1] and in assay [2] was “inactive” each time.

For the molecule `COc1cc(OC)c2c(=O)[nH]c(-c3cc(C)c(OCCO)c(C)c3)nc2c1`, the Potency entry in assay [1] and in assay [2] was “inactive” each time.

As for `O=C(O)c1ccccc1-c1ccc(/C=c2\sc3nc4cc(Br)cnc4n3c2=O)o1`, the Potency entry in assay [1] was “inactive”. Further, the activity change, negative = inhibition in assay [2] is -1.33% [at 27.1 µM].

For the molecule `C[C@H]1C[C@@H](n2c(Nc3ccc(OC(F)(F)F)cc3)nc3cc(CCC(=O)O)ccc32)CC(C)(C)C1`, the Potency entry in assay [1] was “inactive”. Besides, the activity change, negative = inhibition in assay [2] turned out to be 2.52%.

`CC(C)Cc1ccc([C@@H](C)C(=O)NS(C)(=O)=O)cc1`: the Potency result in assay [1] was “inactive”. Further, the activity change, negative = inhibition in assay [2] amounted to 3.55%.

As to `CN1C(=O)N[C@@H](Cc2c[nH]c3c(Cl)cccc23)C1=O`, in assay [1], the Potency result was “inactive”. For the same molecule, in assay [2], the activity change, negative = inhibition was 1.88%.

Consider `Cn1cc(-c2cnc3ccc4ccc(CS(=O)(=O)NCc5ccccn5)cc4c(=O)c3c2)cn1`, for which the Potency result in assay [1] was “inactive”. Moreover, the activity change, negative = inhibition in assay [2] is -59.2%.

For `Cc1ccc(NC(=O)c2ccc(CN3CCNCC3)cc2)cc1Nc1nccc(-c2cccnc2)n1`, in assay [1], the Potency was 25.1 µM (active). For the same molecule, in assay [2], the activity change, negative = inhibition was -27.5%.

Regarding `O=C(/C=C\n1cnc(-c2cc(C(F)(F)F)cc(C(F)(F)F)c2)n1)NNc1ccccn1`, the Potency is 2.51 µM (active) in assay [1] and 3.16 µM (active) in assay [2].

Regarding `Cc1cc(-c2nc3cc(F)ccc3s2)ccc1NC(=O)[C@@H](N)CCCCN`, the Potency is 22.4 µM (active) in assay [1] and 28.2 µM (active) in assay [2].

`Cc1cc(OCc2nnc(SC3CCCC3)n2-c2cccnc2)ccc1-c1ccc(S(C)(=O)=O)cc1`: the Potency entry in assay [1] is “inactive”. Moreover, the activity change, negative = inhibition in assay [2] was -22.4%.

With `O=C(O)CCCCN(CCc1ccccc1OCc1ccc(CCc2ccccc2)cc1)Cc1ccc(C(=O)O)cc1`, the Potency result in assay [1] and in assay [2] was “inactive” in each case.

Turning to `O=C(c1c(F)ccc(NS(=O)(=O)N2CC[C@@H](F)C2)c1F)c1c[nH]c2ncc(-c3cnc(C4CC4)nc3)cc12`, in assay [1], the Potency entry is “inactive”. For the same molecule, the activity change, negative = inhibition in assay [2] was -17.3%.

In the case of `CCOc1cc(C(=O)N2CCC(N3CCN(C)CC3)CC2)ccc1Nc1ncc2c(n1)N(C1CCCC1)c1ccccc1C(=O)N2C`, in assay [1], the Potency entry is “inactive”. Besides, in assay [2], the Potency was 25.1 µM (active).

`Nc1nc(F)nc2c1ncn2C1OC(COP(=O)(O)O)C(O)C1O` (stereo not drawn): in assay [1], the Potency result is “inactive”. Moreover, in assay [2], the activity change, negative = inhibition was -9.43%.

Regarding `O=c1c(-c2ccc(O)cc2)coc2cc(O[C@@H]3O[C@H](CO)[C@@H](O)[C@H](O)[C@H]3O)ccc12`, the Potency result in assay [1] and in assay [2] was “inactive” throughout.

Regarding `CN[C@@H](C)C(=O)N[C@H](C(=O)N1CCC[C@H]1c1nc(C(=O)c2ccc(F)cc2)cs1)C1CCCCC1`, the Potency result in assay [1] was “inactive”. Further, the activity change, negative = inhibition in assay [2] was -6.26%.

In the case of `O=C1OC2(CCC(C(=O)Nc3ccn(-c4ccccc4F)n3)CC2)c2cnccc21` (stereo not drawn), the Potency result in assay [1] and in assay [2] was “inactive” each time.

On to `Cn1c(CCCCCCC(=O)NO)nc2cc(N(CCCl)CCCl)ccc21`, for which the Potency entry in assay [1], in assay [3] and in assay [4] was “inactive” throughout. Further, the Z-AUC in assay [5] is -0.877 (inactive); in assay [5] (measured here: PEO1 parental Z-AUC), -0.482; in assay [5] (measured here: PEO4 Z-AUC), -0.0287.

The values are drawn from PubChem BioAssay (NCATS).
